GLP-1R agonist: agonists of human GLP-1 receptor; HEK293 GLP-1R CRE-luciferase, luminescence, 4-6 h; cells express a hypersensitive GLP-1R form; Potency, µM (top dose mostly 45.6 µM), inactives show top-dose activation, most hits filed as activators; 380,000 tested, 0.007% active; AID 624172; further: potency means the concentration at half of the fitted maximal effect; % of control where 0% means no effect
Target sequence (P43220 whole entry, looked up): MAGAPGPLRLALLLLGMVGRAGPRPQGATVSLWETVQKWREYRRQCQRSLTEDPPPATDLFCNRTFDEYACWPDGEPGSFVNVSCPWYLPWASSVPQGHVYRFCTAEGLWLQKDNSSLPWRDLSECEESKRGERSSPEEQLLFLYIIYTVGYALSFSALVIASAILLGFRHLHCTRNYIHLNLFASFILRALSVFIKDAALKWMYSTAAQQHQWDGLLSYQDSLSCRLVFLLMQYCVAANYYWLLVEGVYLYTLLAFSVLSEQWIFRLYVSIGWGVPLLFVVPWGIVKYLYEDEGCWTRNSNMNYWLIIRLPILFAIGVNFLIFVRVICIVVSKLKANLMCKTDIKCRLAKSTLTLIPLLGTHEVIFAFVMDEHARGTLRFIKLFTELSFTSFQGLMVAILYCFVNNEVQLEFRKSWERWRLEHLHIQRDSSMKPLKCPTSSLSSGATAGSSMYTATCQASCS
DRD3 antagonist: blocks the human D3 dopamine receptor | P35462 | D3R cells, DiscoveRx beta-arrestin luminescence, antagonist mode; hits give low values | max response, negative = inhibition, % | 360,000 tested, 2.5% active; in the data active means max response below about -50%; inconclusive means no clear call, values can overlap the other calls; further: on the % scale 0 is the no-effect control and ±100 the full control effect
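Cells plated overnight at 1500 cells/well, then exposed to library compounds with dopamine controls for 90 minutes at 37 degrees C. DiscoveRx reagent added for 30–60 minutes at room temperature; luminescence read, quantitative HTS format.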
D3 ag: D3 dopamine receptor (human) agonism; P35462; D3R DiscoveRx beta-arrestin cells, luminescence, 90 min; max activation, %; 410,000 tested, 0.58% active; AID 652048; in the data active means max activation above about 30%; further: 0% is about no effect
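Agonist-mode cell screen: cells plated at 1500/well and incubated overnight at 37 °C, then exposed to library compounds for 90 min at 37 °C. Detection reagent was added for 30–60 min at room temperature, and luminescence was read.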
GLP1R inv ag: inverse agonists of human GLP-1 receptor; P43220; HEK293 GLP-1R CRE-luciferase, luminescence, 24 h; GLP-1R form is constitutively active; Potency, µM (top dose mostly 38.3 µM), without a hit: at the top dose activity change, negative = inhibition, hits mostly inhibitors; 410,000 tested, 1.6% active; further: potency means the concentration at half of the fitted maximal effect; on the % scale 0 is the no-effect control and ±100 the full control effect; nearly all actives have a fitted effect of over 55% in size
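Luminescence readout: a drop in cAMP-driven luciferase signal flags inverse agonism at a constitutively active GLP-1R stably expressed in HEK293. Compound exposure lasted 24 hr at 37 deg C, 5% CO2.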
Active calls of the source: *; ? = inconclusive; · = not tested or not shown; ! = not confirmed by another sample. Rows were chosen to be rich in hits. Some 4.3% of all compounds tested hit in one or more screens of this group. Unless noted, the call rests on the fitted dose curve; in most records, active means well fitted curve in the direction sought with a large enough effect; inconclusive means small, poorly fitted or top-dose-only effect, or another doubt; inactive means no such curve, though single readings can be large; an effect the other way counts as inactive or inconclusive.

SMILES	GLP-1R agonist	DRD3 antagonist	D3 ag	GLP1R inv ag
Cc1ccc2c(c1)c1c3n2CCN(C(=O)CN2CCN(C)CC2)C3CCC1 (stereo not given)	8%	?	9	?
COc1cc(CNc2ccc3[nH]c(=O)[nH]c3c2)ccc1OCc1ccc(F)cc1Cl	12%	17	35*!	12%
CCOc1ccc(NC(=O)N2CCN(C(=O)c3nsc4ccccc34)CC2)cc1	·	·	2	3%
CN(C)S(=O)(=O)c1ccc(Cl)c(NC(=O)CN2CCCCCC2)c1	23%	-20	-15	?
C=CCN(c1ccc(C(=O)OC)cc1)S(=O)(=O)c1ccccc1	-7%	-76*	1	-8%
c1ccc(CN2CCN(Cc3c[nH]c4ccccc34)CC2)cc1	4%	-60*	-46	?
CCOC(=O)/C(=C\c1cccnc1)C(=O)c1cc(C(C)=O)c(Nc2ccccc2)s1	-21%	-130*	-30	-6%
C=C(C)Cn1c2ccc(NC(=S)NCc3ccccc3F)cc2c(=O)n1C	13%	-52*	-12	-23%
O=C(NC(c1ccc(Cl)cc1)c1ccccn1)C1CCN(CCOc2ccc(Cl)cc2Cl)CC1 (stereo not given)	-5%	-77*	-11	?
O=C(N/N=C/c1cccc2ccccc12)c1ccncc1	-6%	-14	0	17%
Cc1ccc(-n2ncc3c(N4CCCCC4)ncnc32)cc1Cl	·	·	-8	0.79µM*
O=C(NCc1nnc(SCc2ccc(C(F)(F)F)cc2)n1-c1ccccc1)C12CC3CC(CC(C3)C1)C2	-5%	0	0	?
COC(=O)c1ccccc1NC(=O)Cn1c(=O)cc(C)c2c(C)nn(C)c21	·	·	-8	-5%
Cc1ccc(S(=O)(=O)c2ncccc2[N+](=O)[O-])cc1	-4%	-90*	-7	?
O=S(=O)(c1ccccc1)c1nc(-c2ccc(Cl)cc2Cl)oc1N1CCCCCC1	·	·	61*	8%
Cc1ccc(CNC(=O)C(=O)NCC(c2cccs2)S(=O)(=O)c2ccc(C)cc2)cc1 (stereo not given)	·	·	0	-11%
Cc1ccc(C(=O)NCC(c2cccs2)S(=O)(=O)c2cccs2)cc1 (stereo not given)	·	·	-5	?
CCOC(=O)C1CCC(CN(Cc2c(Cl)cccc2Cl)S(=O)(=O)c2ccc(Cl)cc2)CC1 (stereo not given)	·	·	-1	-16%
Cc1ccc(C2/C(=C(\O)c3c(C)nc4ccccn34)C(=O)C(=O)N2CCN(C)C)o1 (stereo not given)	-9%	11	43*	-10%
O=C1[C@@H]2C[C@@H]3C[C@H]1C[C@@](O)(C3)C2	-4%	·	·	·
Cc1cc(Nc2ccccc2C(=O)O)ccc1Cl	-5%	·	-18	·
COc1ccc(Oc2cc(C)c3ccccc3n2)cc1	0%	-7	30*	?
COc1ccc(N(Cc2cccs2)C(=O)COc2cccc(Cl)c2)cc1	·	·	-5	14µM*
CCCCCC(=O)NNC(=O)c1ccc(-c2ccccc2)cc1	-18%	30	36*	0%
O=C(NCc1ccccc1Cl)c1cccc2c1C(=O)c1ccc(-c3ccc(OC(F)(F)F)cc3)cc1S2(=O)=O	8%	54	31*	7%
SMILES	GLP-1R agonist	DRD3 antagonist	D3 ag	GLP1R inv ag
Cc1cccc(N(CC(=O)NC2CCCC2)C(=O)CCC(=O)Nc2cc(C)on2)c1	1%	6	32*	1%
CN1/C(=C\C(=S)NC(=O)c2ccccc2Cl)C(C)(C)c2ccccc21	3%	-17	-5	-14%
Oc1ccc(/C=N/NC(=S)Nc2cccnc2)c(O)c1O	0%	1	37*	-10%
O=C(OCC1CCNCC1)c1ccc(F)cc1	15%	-55*	-4	-6%
O=C(Nc1ccccc1C(F)(F)F)c1ccc(CN2CCC(Cc3ccccc3)CC2)cc1	-2%	-52*	-17	8.9µM*
CC(C)N(C(=O)CSc1nc2ccccc2n1Cc1ccc(F)cc1)C(C)C	4%	0	-9	2.8µM*
CC(C)(C)NC(=O)C(OC(=O)c1cccs1)c1ccccc1 (stereo not given)	13%	-5	-4	-28%
CCOC(=O)C1CCCN(CCCc2ccccc2)C1 (stereo not given)	18%	-65*	-16	-18%
Cc1cc(C)cc(OCC(=O)OCC(=O)N2CCc3ccccc32)c1	-5%	6	0	-3%
O=[N+]([O-])c1ccc(O)c(C2=NNC(c3ccccc3F)C2)c1 (stereo not given)	-5%	-121*	-47	-12%
Cn1cnc(S(=O)(=O)N2CCC(C(=O)Nc3ccc(Cl)c(C(F)(F)F)c3)CC2)c1	·	·	10	?
CN(Cc1ccccc1)C(=O)C1CCCN(Cc2ccc(Cl)cc2)C1 (stereo not given)	11%	-68*	-17	?
CC(C)C[C@H]1CNC(=S)N1CC1CCN(CCC23CC4CC(CC(C4)C2)C3)CC1	0%	-72*	-45	10µM*
Cc1cccn2c(=O)c(/C=N/O)c(NCc3ccccc3)nc12	23%	-18	-21	82%
O=c1c(-c2cccc3ccccc23)[n+]([O-])c2ccccc2n1O	-8%	-53*	-2	-1%
COc1ccc(OCC(=O)Nc2ccccc2N2CCN(C)CC2)cc1	-1%	-7	-2	?
Cc1cc(C(c2ccc(C)o2)c2ccc(C)o2)c(O)c([N+](=O)[O-])c1	-6%	-97*	-6	10µM*
CCCCNc1c(-c2ccc(SC(C)CC)c(OC)c2)nc2ccc(Cl)cn12 (stereo not given)	27%	51	2	-3%
COCCn1nnnc1C(c1cccc(C#N)c1)N1CCCCCC1 (stereo not given)	0%	-75*	-2	-15%
CCCCCCCn1c(=N)n(CC(O)c2ccco2)c2ccccc21 (stereo not given)	4%	9	-1	11µM*
Cn1cc(/C=C2/SC(=O)N(CC(=O)Nc3ccc4c(c3)OCO4)C2=O)c2ccccc21	0%	-84*	0	-11%
Cc1cc(C)cc(NC(=O)CCCn2c3ccccc3c(=O)c3ccccc32)c1	·	·	7	3.5µM*
O=C(/C=C/c1cccc(Cl)c1)c1nc2ccccc2[nH]1	-23%	-56*	-6	?
O=C(O)c1ccc(NCc2cccnc2)c([N+](=O)[O-])c1	-3%	-83*	-5	6%
CCCSc1nnc2[nH]c(=O)cc(C)n12	·	·	-11	6%
O=C(NC(NC(=S)Nc1c(Cl)cc(Cl)cc1Cl)C(Cl)(Cl)Cl)OCc1ccccc1 (stereo not given)	-29%	-76*	1	?
